MITF primary: inhibitors of human MITF; O75030; AlphaScreen MITF homodimerization, bead proximity signal; inhibition, % at 2.6 µM; hit rate 0.91% among 650,000; AID 1259374; in the data active means inhibition above about 50%;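 further: 0% = vehicle wells with protein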
FBW7 act: activators of human E3 ligase FBW7; Q969H0; AlphaScreen FBW7–phospho-cyclin E peptide binding, activator screen; normalized activity (activation), % at 26.1 µM; hit rate 0.13% among 650,000; AID 1259310; in the data active means normalized activity above about 1.9%;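 further: purified mutant Fbw7 with reduced substrate affinity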
TEAD-YAP block: TEAD-YAP interaction inhibition. inhibition, % at 9.12 µM. AID 1259422. hit rate 1.4% among 640,000. HEK-TIYL cells, TEAD-Gal4/YAP UAS-luciferase luminescence; in the data active means inhibition above about 32%;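 further: 0% = median of test compound wells and 100% = reference inhibitor wells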
GPR151 activ: human GPR151 activation; Q8TDV0; PathHunter beta-arrestin GPR151 cells, luminescence; activation, % at 11.2 µM; hit rate 1% among 650,000; in the data active means activation above about 4.9%;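 further: 0% = median of compound wells and 100% = cells with positive control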
Target sequence (Q8TDV0 whole entry, looked up): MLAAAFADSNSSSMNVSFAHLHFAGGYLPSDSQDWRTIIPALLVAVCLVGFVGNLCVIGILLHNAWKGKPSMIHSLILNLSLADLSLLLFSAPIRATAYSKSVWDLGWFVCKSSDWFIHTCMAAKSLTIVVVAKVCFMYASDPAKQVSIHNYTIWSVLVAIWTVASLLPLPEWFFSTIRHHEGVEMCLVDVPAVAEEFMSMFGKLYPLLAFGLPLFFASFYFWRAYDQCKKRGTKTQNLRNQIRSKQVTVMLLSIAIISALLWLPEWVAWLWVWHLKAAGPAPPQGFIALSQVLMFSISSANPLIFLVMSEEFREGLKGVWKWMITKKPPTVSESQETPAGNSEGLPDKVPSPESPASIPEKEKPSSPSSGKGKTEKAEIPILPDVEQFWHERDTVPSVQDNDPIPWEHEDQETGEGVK
The depositor's hits bear a star. A selection: hits, their analogues and other compounds. The true share with any hit is near 3.5%.

SMILES	MITF primary	FBW7 act	TEAD-YAP block	GPR151 activ
Cc1onc(-c2c(Cl)cccc2Cl)c1C(=O)Nc1nc2ccc([N+](=O)[O-])cc2s1	-10	0	49*	-1
Cc1nc2cc(NC(=O)C3CC34CCN(Cc3ccco3)CC4)ccc2s1 (stereo not given)	4	0	2	-1
CCOC(=O)c1c(C)[nH]c(C(=O)N/N=C\c2ccc(Br)cc2)c1C	3	0	56*	2
COc1cc(C(=O)Nc2ncc(Cc3cccc(Cl)c3)s2)cc(OC)c1OC	13	0	54*	2
COc1ccccc1NC(=S)N/N=C/c1ccc2c(c1)OCCO2	-11	0	61*	-1
COc1cc(NC(=O)c2cccc(N3CCN(c4ccccn4)CC3)n2)cc(OC)c1OC	-11	0	42*	-2
O=C(Nc1ccccc1N1CCN(c2ccccc2)CC1)C1CC1	15	0	3	3
COc1ccc(OC)c2c(=O)c(C(=O)O)c[nH]c12	14	0	-2	0
Fc1ccc(-c2cc(NCCCN3CCOCC3)nc(-c3ccccn3)n2)cc1	-13	-1	10	-1
CC(=O)N1C(=O)/C(=C2\SC(=O)NC2=O)c2ccccc21	2	0	-11	1
Cc1ccc(NC(=O)c2cc(S(=O)(=O)NCCc3ccccc3)ccc2F)cc1C	-2	0	6	0
O=S(=O)(c1ccc(F)c(F)c1)N1CCCc2ccccc21	18	1	10	1
Cc1[nH]ncc1-c1ccc2nc(NC(=O)C3COc4ccc(F)cc4C3)sc2c1 (stereo not given)	36	1	57*	0
Cc1sc(NC(=O)CCCC(=O)O)c(C(N)=O)c1-c1ccccc1	1	0	45*	0
COCCNc1ccnc2c(-c3ccc(CCC(=O)O)cc3)cnn12	15	0	50*	-3
C[n+]1ccccc1/C=C\c1ccccc1O	3	0	3	0
O=S(=O)(NCc1cn2ccsc2n1)c1ccc(Oc2ccccc2)cc1	-8	0	35*	0
COc1cc(/C=C/c2[nH]c(=O)[nH]c(=O)c2[N+](=O)[O-])cc(Cl)c1O	11	0	2	0
COc1ccc(Cn2c(=O)c3cccnc3n(CC#N)c2=O)cc1	-3	0	-12	-1
CC(C)NC(=O)c1cccc2nc3ccccc3nc12	9	0	13	1
Oc1ccc(/C=N/Nc2nn[nH]n2)cc1O	52*	-1	-5	2
COc1c(Cl)cc(Cl)cc1/C=C1/N=C(C)OC1=O	-1	0	4	-1
Cc1cc(NC(c2cccc([N+](=O)[O-])c2)c2ccc3cccnc3c2O)no1 (stereo not given)	7	-1	86*	1
CC(=O)OCC1OC(Oc2ccc(C(=O)Cc3csc(C)n3)c(O)c2)C(OC(C)=O)C(OC(C)=O)C1OC(C)=O (stereo not given)	-2	0	-7	0
Cc1cc(C)c2nc(/N=C/c3cc([N+](=O)[O-])cc([N+](=O)[O-])c3O)sc2c1	-9	0	-10	0
SMILES	MITF primary	FBW7 act	TEAD-YAP block	GPR151 activ
CCOC(=O)C(C#N)=C(c1ccccc1)c1ccccc1	-8	0	5	0
CC(Sc1ccccc1)C(=O)Nc1cccc(F)c1 (stereo not given)	5	0	-2	-1
CC(C)n1c(/C=N/Nc2nc3ccccc3[nH]2)nc2ccccc21	11	0	37*	0
CCN(CC)C(=O)/C(=C\c1ccc2c(c1)OCO2)NC(=O)c1ccccc1Br	-25	0	0	-2
O=c1c(O[C@@H]2OC([C@H](O)CO)[C@H](O)[C@H]2O)c(-c2ccc(O)c(O)c2)oc2cc(O)cc(O)c12 (stereo not given in full)	84*	0	-7	1
COc1ccccc1N1CCN(c2c(-c3ccc(C)cc3)c(=O)c2=O)CC1	-3	0	71*	4
N#Cc1ccsc1NC(=O)/C=C/c1ccccc1Cl	3	0	64*	-3
Cc1ccc(C(=O)/C(=C\c2cccs2)c2nc3ccccc3o2)cc1	-4	0	73*	1
CC(=O)Nc1ccc(CSc2ccccc2)cc1C	4	0	-54	-1
OCc1ccc(-c2cnn3c(N4CCOCC4)ccnc23)cc1	20	0	42*	1
COc1ccc(N(C)S(=O)(=O)c2ccc3c(c2)oc(=O)n3C)cc1	20	0	3	1
COc1ccc(/C(C)=N/NC(N)=S)cc1	12	0	21	0
COc1cccc(NC(=O)c2cnc(N3CCN(c4ccccn4)CC3)c3ccccc23)c1	-4	0	62*	1
CCN1/C(=C/C=C/c2oc3ccc(Cl)cc3[n+]2CC)Oc2ccc(Cl)cc21	1	0	6	0
C=CCN1C(=O)C(=O)c2cc(Br)ccc21	16	0	62*	0
O=C(NCCC1=CCCCC1)c1ccc(N2CC3CC(C2)c2cccc(=O)n2C3)c([N+](=O)[O-])c1 (stereo not given)	-1	0	-6	0
Cc1ccc([N+](=O)[O-])cc1NC(=O)c1c(-c2c(Cl)cccc2Cl)noc1C	-10	0	-8	-1
COc1cccc(-n2c(C)cc(/C=C3/C(=N)N4OC(C)=CC4=NC3=O)c2C)c1	2	0	57*	-1
O=C(Nc1ccc(N2CCOCC2)cc1)c1ccc(-c2ccc(Cl)cc2)o1	1	0	-4	0
Nc1c(C(=O)Nc2cccc3ccccc23)sc2nc3c(c(-c4cccs4)c12)CCCC3	2	0	4	1
CN(C)c1ccc(NC(=S)c2ccccn2)cc1	33	-1	93*	-9
CC(=O)c1cccc(NC(=O)COc2ccc(C)cc2Br)c1	5	0	-41	-1
COc1ccc(C2Oc3c(OC)cccc3C3CC(c4cccc(OC)c4)=NN32)cc1 (stereo not given)	0	0	44*	-1
CC1CCN(Cc2nnnn2CC(=O)N(C)CCC(O)c2ccccc2)CC1 (stereo not given)	-2	0	6	1
Fc1ccc(-n2ncc3c(N4CCOCC4)ncnc32)cc1	-21	0	77*	0
SMILES	MITF primary	FBW7 act	TEAD-YAP block	GPR151 activ
COc1cc(NC(=O)c2cccc(-c3ccc(C(=O)NC4CC4)cc3)n2)cc(OC)c1OC	6	0	34*	1
CCOc1ccccc1/C=N\NC(=O)c1cccnc1	14	0	6	0
O=C(CSc1nnnn1-c1ccccc1)N/N=C/c1cc(Br)ccc1O	1	0	27	0
O=C(Cc1ccc2c(c1)OCO2)Nc1cc(Nc2ccccc2-c2ncn[nH]2)c(C(F)(F)F)cn1	12	1	60*	-2
COC(=O)c1cccc(NS(=O)(=O)c2ccc(C)cc2)c1	6	0	53*	0
Cc1cccc(-n2ncc3c(N4CCC(C)CC4)ncnc32)c1	-7	0	24	2
N=C1/C(=C/c2ccc([N+](=O)[O-])o2)C(=O)N=C2SC(c3ccco3)=NN12	91*	0	7	0
O=S(=O)(c1ccc2ccccc2c1)N1CCCc2ccccc21	-7	0	55*	0
Oc1c(C(c2ccccn2)N2CCCC2)cc(Cl)c2cccnc12 (stereo not given)	79*	0	29	-1
O=c1c2cc3c(=O)n(-c4ccccc4)c(=O)c3cc2c(=O)n1-c1ccccc1	5	0	-5	0
C=CCOc1ccccc1/C=N/n1nnnc1N	8	1	19	3
O=C(CCl)NCC1(c2ccccc2)CCCC1	7	2	58*	0

Source: PubChem BioAssay (The Scripps Research Institute Molecular Screening Center)
